Bioassay records from PubChem BioAssay.
ALDH1A1 block: blocks purified human ALDH1A1 activity; Potency, µM (top dose mostly 75.3 µM), hits mostly inhibitors; Purified ALDH1A1, NADH fluorescence, propionaldehyde substrate; AID 1030; P00352; 220,000 compounds, 7.3% hits
HttQ103 aggreg: mutant huntingtin aggregation inhibition | PC12 HttQ103-GFP aggregates, Acumen cytometry, 40 h | Potency, µM (titrated, usually from 46.1 µM), actives largely listed as inhibitors | 220,000 compounds, 1.1% hits; active = well fitted curve in the direction sought with a large enough effect; inconclusive = small, poorly fitted or top-dose-only effect, or another doubt; inactive = no such curve, though single readings can be large; an effect the other way counts as inactive or inconclusive; also: nearly all actives have a fitted effect of over 60% in size
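Read-out: GFP aggregate count by laser scanning cytometer (488 nm excitation, 500-530 nm emission, 1–25 µm objects >6 SD above background). Cells: PC12, inducible HTTex1-Q103-GFP, 100 nM tebufenozide; compounds titrated.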
CBFb RUNX1 block: inhibitors of human CBF-beta and RUNX1 interaction. 230,000 tested, under 10 active. Q01196+Q13951. AlphaScreen CBFb-His/RUNX1-biotin binding, biochemical. Potency, µM (highest dose often 59.8 µM), most hits filed as inhibitors; active = well fitted curve in the direction sought with a large enough effect; inconclusive = small, poorly fitted or top-dose-only effect, or another doubt; inactive = no such curve, though single readings can be large; an effect the other way counts as inactive or inconclusive
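Read-out: AlphaScreen. Format: His-CBF-beta with biotinylated RUNX1 (30 nM each) preincubated 20 min, compound 15 min, Ni-chelate plus streptavidin beads 90 min; room temperature throughout.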
HTT ATP protect: Huntington cell model cytoprotection by ATP luminescence | PC12 HTT-Q103 induced, cytoprotection, ATP luminescence, 40 h | Potency, µM (series often up to 56.4 µM), hits mostly activators | 230,000 compounds, 0.14% hits | AID 1471; active = well fitted curve in the direction sought with a large enough effect; inconclusive = small, poorly fitted or top-dose-only effect, or another doubt; inactive = no such curve, though single readings can be large; an effect the other way counts as inactive or inconclusive; also: nearly all actives have a fitted effect of over 45% in size
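PC12 cells stably carrying ecdysone-inducible Htt exon 1 (Q103)–GFP were induced with 100 nM tebufenozide (final) alongside library compounds in a dose series. Cytoprotection was scored as retained ATP by ATPlite luminescence.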
KDM4E inh: inhibitors of human JMJD2E histone demethylase | B2RXH2 | JMJD2E catalytic domain, FDH-coupled NADH fluorescence (FDH is formaldehyde dehydrogenase) | AID 2147 | 230,000 compounds, 1.6% hits | Potency, µM (doses to about 57.1 µM), usual class: inhibitors; also: nearly all actives have a fitted effect of over 50% in size
Target sequence (B2RXH2 1-337 limits assumed): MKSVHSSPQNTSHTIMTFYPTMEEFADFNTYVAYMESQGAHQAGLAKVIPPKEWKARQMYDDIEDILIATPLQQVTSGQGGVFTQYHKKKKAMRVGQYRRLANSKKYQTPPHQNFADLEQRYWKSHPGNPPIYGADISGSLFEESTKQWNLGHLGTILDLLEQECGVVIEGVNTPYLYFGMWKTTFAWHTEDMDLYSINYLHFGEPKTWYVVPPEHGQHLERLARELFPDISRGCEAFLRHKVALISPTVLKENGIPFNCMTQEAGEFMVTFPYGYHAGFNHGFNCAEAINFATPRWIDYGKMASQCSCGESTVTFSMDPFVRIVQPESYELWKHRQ
HPGD inh: inhibitors of human 15-hydroxyprostaglandin dehydrogenase (HPGD); Potency, µM, usual class: inhibitors; 150,000 compounds, 4.3% hits; P15428; purified HPGD, NADH fluorescence kinetic, PGE2 substrate
Target sequence (P15428 whole entry, looked up): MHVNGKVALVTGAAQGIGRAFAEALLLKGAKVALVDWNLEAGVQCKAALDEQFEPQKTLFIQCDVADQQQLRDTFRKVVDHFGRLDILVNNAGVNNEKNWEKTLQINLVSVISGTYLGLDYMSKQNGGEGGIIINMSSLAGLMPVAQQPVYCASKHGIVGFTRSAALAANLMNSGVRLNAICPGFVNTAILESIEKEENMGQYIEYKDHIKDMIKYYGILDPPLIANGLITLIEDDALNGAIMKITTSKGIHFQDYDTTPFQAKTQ
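20 nM HPGD preincubated 15 min at room temperature with compound in 50 mM Tris-HCl pH 8, 0.01% Tween 20. Started with 1 mM NAD+ and 30 uM prostaglandin E2; NADH fluorescence (360/450 nm) read 5 times over 30-s intervals, last minus first.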
A number is an active result; . = inactive; ? = inconclusive; / = no result given; ! = not active in a repeat; [ ] = another dose, or the depositor's remark. Most compounds without a hit are left out; they make up all but 9.8% or so of the library. Unless noted, calls follow the shape of the dose curve; as a rule, active = well fitted inhibition curve with a large enough effect (not every such curve was filed as active); inconclusive = small, poorly fitted or top-dose-only effect, or another doubt; inactive = no such curve, though single readings can be large or run the other way.

SMILES | ALDH1A1 block | HttQ103 aggreg | CBFb RUNX1 block | HTT ATP protect | KDM4E inh | HPGD inh
COc1cccc(C(=O)Nc2cc(C)ccc2NC(=O)COc2ccccc2)c1 | 14µM | . | . | . | . | /
N#Cc1c(C(F)(F)F)cc(-c2ccc(F)cc2)nc1SCC(=O)O | . | .[9.22 µM] | . | .[10 µM] | ? | /
COc1cc(C2=NOC(C(=O)NCc3ccc(F)cc3)C2)cc(OC)c1OC (centres undefined) | 32µM | . | . | .[10 µM] | . | .
Cc1ccccc1OCC(=O)Nc1ccc2c(c1)Cc1ccccc1-2 | . | . | . | . | . | /
COC(=O)c1c(NC(=O)CN2CCC3(O)CCCCC3C2c2cc(OC)ccc2OC)sc(C)c1C (centres undefined) | ? | . | . | .[10 µM] | ? | ?
COc1ccc(CCNC(=O)c2c(C)nc3ccccn23)cc1 | . | . | . | . | . | /
CC(C1CC1)N(Cc1ccccc1)C(=S)Nc1ccccc1Cl (centres undefined) | ? | . | . | . | . | /
Cc1cc(NC(=O)c2ccccc2F)ncc1NC(=O)c1cccs1 | . | .[9.22 µM] | . | . | ? | /
CC1CCCC(C)N1C(=O)CSCc1ccc(Cl)cc1 (centres undefined) | 22.4µM | . | . | . | . | .
Cc1cnc(C(=O)Nc2cccc3cccnc23)cn1 | ? | 0.89µM | . | . | . | ?
COc1cc(/C=N/NC(=O)C(=O)NCc2ccco2)cc(Br)c1O | / | .[9.22 µM] | . | .[10 µM] | . | /
CCN(CC)CCn1c(=S)[nH]c2cc(C(=O)N3CC=C(c4ccccc4)CC3)ccc2c1=O | ? | . | . | . | ? | /
O=C(NN=C1CCN(Cc2ccccc2)CC1)c1cc2ccccc2cc1O | . | . | ? | / | 28.2µM | .
O=C(CC(=O)N/N=C\c1ccc([N+](=O)[O-])cc1)NCCc1ccccc1 | . | .[9.22 µM] | . | .[10 µM] | . | /
O=c1cc2oc3cc(O)c(O)cc3c(-c3ccccc3O)c-2cc1O | / | .[9.22 µM] | / | .[10 µM] | 14µM | /
Cc1cc(C)c(NC(=S)NC(=O)c2ccc(-c3ccccc3)cc2)c(C)c1 | 10µM | . | . | .[10 µM] | . | .
COc1cc(OC)cc(-c2nnc(Sc3ccc(C=O)cc3[N+](=O)[O-])o2)c1 | 2µM | . | . | . | . | 14.1µM
O=C(c1cc(-c2ccco2)on1)N1CCCc2ccccc21 | 8.9µM | . | . | . | . | .
CC(=O)c1cccc(NC(=O)c2ccc(NS(C)(=O)=O)cc2)c1 | . | . | . | .[10 µM] | . | 12.6µM
O=C(O)C(C(=O)/C=C/c1ccco1)=C1SCCS1 | 13µM | ? | ? | . | . | .
CCC(Oc1ccccc1)C(=O)NC1CCSC1=O (centres undefined) | 6.3µM | .[9.22 µM] | . | .[10 µM] | . | /
N#CC(=C=[N-])c1nc2ccccc2nc1-[n+]1cccc(NC(=O)c2ccccc2)c1 | 14µM! | .[9.22 µM] | . | .[10 µM] | . | /
COc1cnc(-c2ccccc2)nc1Oc1ccc(Cl)cc1C | . | . | . | .[10 µM] | . | /
Cc1onc(-c2c(F)cccc2Cl)c1C(=O)OCC(=O)c1c[nH]c2ccccc12 | / | .[9.22 µM] | . | .[10 µM] | . | /
COC(=O)c1ccccc1NC(=S)NC(=O)c1ccc(C)cc1 | ? | . | . | .[10 µM] | ? | .
SMILES | ALDH1A1 block | HttQ103 aggreg | CBFb RUNX1 block | HTT ATP protect | KDM4E inh | HPGD inh
Cc1ccc([N+](=O)[O-])c(NC2OC(CO)C(O)C2O)c1 (centres undefined) | . | . | . | . | . | /
O=C(NCCCN1CCCC1)[C@H](CSCc1ccccc1)N1Cc2ccccc2C1=O | / | .[9.22 µM] | . | .[10 µM] | ? | /
O=c1c2ccccc2c(C=NC2CCS(=O)(=O)C2)c(O)n1-c1ccccc1 (centres undefined) | 18µM | . | . | .[0.074 µM] | . | .
O=C(NCc1ccccn1)C1CCCN(Cc2cnn(-c3ccccc3)c2-n2cccc2)C1 (centres undefined) | . | . | . | . | . | .
CCOC(=O)c1c(NC(=O)CSc2nnc(Cc3ccccc3)o2)sc(C)c1C | 16µM | . | . | .[10 µM] | . | .
O=C(/C=C/c1ccco1)NCC(=O)N/N=C/c1ccc([N+](=O)[O-])cc1 | ? | . | . | . | . | /
Cc1cccc(NC(=O)c2ccc(N3CCOCC3)c([N+](=O)[O-])c2)n1 | ? | . | . | .[10 µM] | . | /
C#CCOCCOCCOCCNc1nc(N2CCN(C(=O)[C@H](CCCCN)n3cc(C(N)CO)nn3)CC2)nc(N2CCN(C(=O)[C@H](CCC(=O)O)n3cc(C(N)CC(C)C)nn3)CC2)n1 (some centres undefined) | / | .[9.22 µM] | . | .[10 µM] | 20µM | /
Clc1ccc(/C=C/c2ncc3ccccn23)cc1 | . | .[9.22 µM] | . | .[10 µM] | . | /
COc1ccc(C/C(N)=N/OC(=O)C(c2ccccc2)c2ccccc2)cc1OC | 6.3µM | . | ? | . | . | /
CN(C1CC(C)(C)N(O)C(C)(C)C1)S(=O)(=O)CC12CCC(CC1=O)C2(C)C (centres undefined) | . | . | . | / | . | /
CCOC(=O)C1=C(O)c2ccccc2C(=O)/C1=C\c1ccc(CC)cc1 | 19µM | . | . | .[10 µM] | ? | 0.89µM
Cc1ccc(NC(=S)NCC2CCCO2)cc1C (centres undefined) | ? | . | . | .[10 µM] | . | .
COC(=O)c1ccc(/C=N/OCC(=O)NC2CCCCCCC2)cc1 | . | . | . | . | . | 28.2µM
CCN1/C(=C/C(C)=O)Sc2ccc(OC)cc21 | ? | ? | . | . | . | 13µM!
CN(C)/C=C1\C(=O)ON=C1c1ccccc1 | . | . | . | ? | . | /
Cc1ccc(C(=O)OCC(=O)Nc2c(Cl)cc(S(N)(=O)=O)cc2Cl)o1 | . | .[9.22 µM] | . | .[10 µM] | . | /
CCN(C(=O)c1cc2ccccc2oc1=O)c1cccc(C)c1 | 14µM | . | . | .[10 µM] | . | ?
COc1ncc2nc(-c3cc(F)cc(F)c3)c(=O)n(C[C@H]3CCCO3)c2n1 | . | / | / | ? | / | .
COc1ccc(C2C(C(=O)N3CCC(C(N)=O)CC3)CC(=O)N2c2ccc(OC)cc2)cc1 (centres undefined) | ? | . | . | . | . | /
CC1CN(c2ccc(Cl)nn2)CC(C)O1 (centres undefined) | . | . | ? | . | . | /
Cn1c(=O)c2c(nc(-n3ccnc3)n2C)n(C)c1=O | . | . | . | .[10 µM] | . | .
NS(=O)(=O)c1ccc(NC(=S)NC2CCCCCC2)cc1 | ? | . | . | .[10 µM] | . | .
Cc1ccc(S(=O)(=O)N(C(=O)c2ccncc2)c2ccc(OC(=O)c3ccncc3)c3ccccc23)c(C)c1 | 7.9µM | ? | . | . | ? | 28µM
Cc1nc2nc[nH]n2c(=O)c1CCOC(=O)c1c(F)cccc1F | ? | . | . | . | . | /
COc1nsnc1NS(=O)(=O)c1ccc(NC(=S)NC(=O)c2cccnc2)cc1 | 20µM | / | . | / | . | /
CCOc1cccc2cc(C(=O)Nc3nccs3)c(=O)oc12 | . | . | . | . | . | .
COc1cccc(C2=CC(c3ccccc3)n3ncnc3N2)c1 (centres undefined) | ? | . | . | . | . | ?
